# In PubChem BioAssay (Tox21):
# Results filed as inconclusive are left out. The source made the active and inactive calls. Calls come from the whole dose curve; as a rule, active = well fitted cell-killing curve with a large enough effect in the repeat runs; inconclusive = weak or mixed curves, or effect the other way; inactive = flat fitted curve, though single readings scatter.
# Experiment: qHTS assay to identify small molecule antagonists of the constitutive androstane receptor (CAR) signaling pathway - cell viability counter screen (AID 1224837); note: nearly all actives have a fitted effect of over 45% in size
# Settings: HepG2-CYP2B6-hCAR viability, CellTiter-Fluor, 23 h, co-treated with 50 nM CITCO; series mostly up to 92.4 µM; activity change, negative = cytotoxicity: at the top concentration
# Procedure, shortened: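 Using CellTiter-Fluor, viability is scored in HepG2 cells stably carrying hCAR and a 2.2kb CYP2B6 reporter after 23 hr compound exposure across 15 concentrations, with CITCO present at 50 nM.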
# % is set by controls: 0 for no effect and ±100 for the full control effect.
SMILES,Potency,"activity change, negative = cytotoxicity"
CCC(=O)OC/C=C/c1ccccc1,inactive,–
O=C(CS)OCCOC(=O)CS,–,3.18% (inactive)
CN1CCN(c2c(F)cc3c(=O)c(C(=O)O)cn4c3c2OCN4C)CC1,–,-2.88% [at 19 µM] (inactive)
Cc1cc(O)c(C(C)C)cc1Cl,inactive,–
O=C(C(=O)c1ccccc1)c1ccccc1,–,7.22% (inactive)
CCOC(=O)c1ccccc1OC,–,-7.56% (inactive)
CC(C)CCCC(=O)O,–,1.73% (inactive)
CCC(C(=O)OCCOCCN(CC)CC)c1ccccc1 (stereo not drawn),–,-2.5% [at 42.5 µM] (inactive)
O=C(O)c1ccccc1NCCc1ccccc1,–,9.24% [at 42.5 µM] (inactive)
CCOC(=N)CC(=O)OCC,–,-2.01% (inactive)
COc1cc2[nH]c(=O)[nH]c(=O)c2cc1OC,–,-1.29% [at 42.5 µM] (inactive)
CCC(C)(C)C1CCC(O)CC1 (stereo not drawn),–,4.71% (inactive)
CCC(C)(O)CCC=C(C)C (stereo not drawn),–,2.53% (inactive)
Cc1nc2ccccn2c(=O)c1CCN1CCC(C(=O)c2ccc(F)cc2)CC1,–,-13.9% [at 42.5 µM] (inactive)
O=C(O)c1cccc(O)c1,–,0.861% (inactive)
CC(C)C(OC(=O)c1ccccc1)C(C)(C)COC(=O)c1ccccc1 (stereo not drawn),–,4.38% (inactive)
CC(C)C(=O)O,–,0.875% (inactive)
CC(C)CCCCCCOC(=O)CCCCC(=O)OCCCCCCC(C)C,–,2.07% (inactive)
C[C@@H]1C[C@H]2[C@@H]3CCC4=CC(=O)C=C[C@]4(C)[C@@]3(F)[C@@H](O)C[C@]2(C)[C@H]1C(=O)CO,–,1.47% [at 42.5 µM] (inactive)
CC1(C)C2=CCCC(C)(C)[C@]23CC[C@H]1C3,–,-2.51% (inactive)
CNC(=S)NC,–,-11.1% (inactive)
CCCCC/C(=C\c1ccccc1)CO,–,-12.6% (inactive)
Cc1cc(C(=C2C=CC(=Nc3ccc(S(=O)(=O)O)cc3S(=O)(=O)O)C=C2)c2ccc(Nc3ccc(S(=O)(=O)O)cc3)cc2)ccc1N,–,-0.795% [at 42.5 µM] (inactive)
